In PubChem BioAssay (NCATS):
Inconclusive results are not listed. Active and inactive are the calls of the source. Calls follow the shape of the dose curve; as a rule, active = well fitted cell-killing curve with a large enough effect; inconclusive = small, poorly fitted or top-dose-only effect, or effect the other way; inactive = flat fitted curve, though single readings scatter.

Columns and labels:
Test in all cases: Primary qHTS to identify gynecologic anti-cancer compounds using libraries of approved drugs and bioactive compounds (AID 1345084); also: nearly all actives have a fitted effect of over 55% in size
Conditions in all cases: Gynecologic cancer cell panel viability, ATPlite luminescence, 48 h; series mostly up to 57.5 µM
OV90 = system: OV90
In short: (§1)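 Cells, 1,000 per well, plated 16 h, then exposed 48 h at 37 C to compounds. Viability by ATPlite luminescence after 15 min at room temperature.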

PA-1 = system: PA-1
In short: as §1

SKOV3 = system: SKOV3
In short: as §1

Tov-21-G = system: Tov-21-G
In short: as §1

Tov112D = system: Tov112D
In short: as §1
% is scaled to controls: 0 for no effect and ±100 for the full control effect.

CN=C(N)NCCCCC/C=C(/C)CC(C)C1OC(=O)C(C)C(O)/C=C/C(C)C(O)CC(O)C(C)C(O)CCC(C)C(O)CC2(O)OC(CC(OC(=O)CC(=O)O)CC(O)CC(O)C(C)C(O)/C(C)=C/CCC1C)CC(O)C2O (stereo not given)
inactive: activity change, negative = cytotoxicity (OV90) 7.81% [at 11.6 µM] | activity change, negative = cytotoxicity (PA-1) 16.3% [at 11.6 µM] | activity change, negative = cytotoxicity (SKOV3) 0% [at 11.6 µM] | activity change, negative = cytotoxicity (Tov-21-G) 3.06% [at 11.6 µM] | activity change, negative = cytotoxicity (Tov112D) -6.61% [at 11.6 µM]

CC/C=C\C/C=C\C/C=C\CCCCCCCC(=O)OCC(O)COC1OC(CO)C(O)C(O)C1O (stereo not given)
inactive: Potency (OV90) | Potency (PA-1) | Potency (SKOV3) | Potency (Tov-21-G) | Potency (Tov112D)

CCn1cc(NC(=S)Nc2cc(Cl)ccc2OC)c(C(N)=O)n1
inactive: Potency (OV90) | Potency (PA-1) | Potency (SKOV3) | Potency (Tov-21-G) | Potency (Tov112D)

COC(=O)C1=COC(OC2OC(CO)C(O)C(O)C2O)C2C1C=CC2(O)CO (stereo not given)
inactive: Potency (OV90) | Potency (PA-1) | Potency (SKOV3) | Potency (Tov-21-G) | Potency (Tov112D)

C=C1CCC2C(C)(C(=O)OC)CCCC2(C)C1CCC(C)CC(=O)O (stereo not given)
inactive: Potency (OV90) | Potency (PA-1) | Potency (SKOV3) | Potency (Tov-21-G) | Potency (Tov112D)

CC(C)C(C(=O)N(C)C(C)C(N)=O)N(C)C(=O)C1CCCN1C(=O)/C=C/C=C/C(O)C(C)O (stereo not given)
inactive: Potency (OV90) | Potency (PA-1) | Potency (SKOV3) | Potency (Tov-21-G) | Potency (Tov112D)

C=C(C(=O)O)C1CCC2(C)CCC(O)C(=C)C2C1 (stereo not given)
inactive: Potency (OV90) | Potency (PA-1) | Potency (SKOV3) | Potency (Tov-21-G) | Potency (Tov112D)

Cc1csc(NC(=O)c2ccc(COc3cccc(Cl)c3)o2)n1
inactive: Potency (OV90) | Potency (PA-1) | Potency (SKOV3) | Potency (Tov-21-G) | Potency (Tov112D)

C[C@H](Oc1ccc(S(C)(=O)=O)cc1C(=O)N1CCN(c2ncc(C(F)(F)F)cc2F)CC1)C(F)(F)F
inactive: Potency (OV90) | Potency (PA-1) | Potency (SKOV3) | Potency (Tov-21-G) | Potency (Tov112D)

C=C1CC[C@@H]2[C@](C)(CO[C@@H]3O[C@H](CO)[C@@H](O)[C@H](O)[C@H]3O)[C@H](O)CC[C@@]2(C)[C@@H]1C/C=C1/C(=O)OC[C@H]1O
inactive: Potency (OV90) | Potency (PA-1) | Potency (SKOV3) | Potency (Tov-21-G) | Potency (Tov112D)

COc1ccccc1Oc1ccc(N(Cc2cccnc2)S(=O)(=O)CC(F)(F)F)cc1
inactive: Potency (OV90) | Potency (PA-1) | Potency (SKOV3) | Potency (Tov-21-G) | Potency (Tov112D)

O=C(O)C(O[C@@H]1O[C@H](CO[C@@H]2O[C@H](CO)[C@@H](O)[C@H](O)[C@H]2O)[C@@H](O)[C@H](O)[C@H]1O)c1ccccc1 (stereo not given in full)
inactive: Potency (OV90) | Potency (PA-1) | Potency (SKOV3) | Potency (Tov-21-G) | Potency (Tov112D)

C=C1C(OC(=O)/C(C)=C\C)[C@@]23CCC4[C@@](C)(CCC[C@@]4(C)C(=O)O)C2CC[C@H]1C3OC(C)=O (stereo not given in full)
inactive: Potency (OV90) | Potency (PA-1) | Potency (SKOV3) | Potency (Tov-21-G) | Potency (Tov112D)

CC1(C)CC[C@]2(CO[C@@H]3O[C@H](CO)[C@@H](O)[C@H](O)[C@H]3O)[C@@H](O)C[C@]3(C)C(=CCC4[C@@]5(C)CC[C@H](O[C@@H]6O[C@H](CO[C@@H]7O[C@H](CO[C@@H]8OC[C@@H](O)[C@H](O)[C@H]8O)[C@@H](O)[C@H](O)[C@H]7O)[C@@H](O)[C@H](O)[C@H]6O)C(C)(C)C5CC[C@]43C)[C@@H]2C1 (stereo not given in full)
inactive: activity change, negative = cytotoxicity (OV90) -3.63% [at 11.6 µM] | activity change, negative = cytotoxicity (PA-1) -8.81% [at 11.6 µM] | activity change, negative = cytotoxicity (SKOV3) -1.91% [at 11.6 µM] | activity change, negative = cytotoxicity (Tov-21-G) 4.01% [at 11.6 µM] | activity change, negative = cytotoxicity (Tov112D) -1.63% [at 11.6 µM]

CC[C@H](NC(=O)[C@H](CS(=O)(=O)CC1CC1)N[C@@H](c1ccc(F)cc1)C(F)(F)F)C(=O)C(=O)NC1CC1
inactive: Potency (OV90) | Potency (PA-1) | Potency (SKOV3) | Potency (Tov-21-G) | Potency (Tov112D)

CC12CCC(=O)C=C1C(O)CC1C2C(O)CC2(C)C1CC[C@]2(O)C(=O)CO (stereo not given in full)
inactive: activity change, negative = cytotoxicity (OV90) 9.39% [at 11.6 µM] | activity change, negative = cytotoxicity (PA-1) -1.22% [at 11.6 µM] | activity change, negative = cytotoxicity (SKOV3) -0.607% [at 11.6 µM] | activity change, negative = cytotoxicity (Tov-21-G) -3.93% [at 11.6 µM] | activity change, negative = cytotoxicity (Tov112D) 12.3% [at 11.6 µM]

O=C(CO)[C@@H](O)[C@H](O[C@@H]1O[C@H](CO)[C@H](O)[C@H](O)[C@H]1O)[C@H](O)CO
inactive: Potency (OV90) | Potency (PA-1) | Potency (SKOV3) | Potency (Tov-21-G) | Potency (Tov112D)

O=C1NC(Cc2c[nH]c3ccccc23)C(=O)NC1Cc1c[nH]c2ccccc12 (stereo not given)
inactive: Potency (OV90) | Potency (PA-1) | Potency (SKOV3) | Potency (Tov-21-G) | Potency (Tov112D)

C=C1C[C@]23C[C@H]1CC[C@H]2C1=C[C@H]2OC(=O)[C@@](C)([C@H]1[C@@H]3C(=O)O)[C@H]2O
inactive: Potency (OV90) | Potency (PA-1) | Potency (SKOV3) | Potency (Tov-21-G) | Potency (Tov112D)

C/C=C(\C)C(=O)O[C@@H]1CC2[C@@H](CC=C3C[C@@H](O[C@H]4C[C@H](OC)[C@H](O[C@H]5C[C@H](OC)[C@H](O[C@@H]6O[C@H](C)[C@@H](O[C@H]7C[C@H](OC)[C@H](O[C@@H]8O[C@H](CO)[C@@H](O)[C@H](O)[C@H]8O)[C@@H](C)O7)[C@H](OC)[C@H]6O)[C@@H](C)O5)[C@@H](C)O4)CC[C@@]32C)[C@@]2(O)CC[C@H](C(C)=O)[C@@]12C (stereo not given in full)
inactive: activity change, negative = cytotoxicity (OV90) -1.27% [at 6.55 µM] | activity change, negative = cytotoxicity (PA-1) -4.92% [at 6.55 µM] | activity change, negative = cytotoxicity (SKOV3) -3.56% [at 6.55 µM] | activity change, negative = cytotoxicity (Tov-21-G) -5.17% [at 6.55 µM] | activity change, negative = cytotoxicity (Tov112D) 5.73% [at 6.55 µM]
